Screening data (PubChem BioAssay)
Cycloheximide cs = affects cycloheximide protein synthesis inhibition readout, counter-screen | cell reporter, cycloheximide protein synthesis inhibition counterscreen | AID 2314 | 300,000 compounds, 12% hits | max response, %; in the data active = max response mostly above about 13%, no sharp cut-off; inactive = mostly below about 14%; note: read at 38.3 µM for the half of the compounds with a filed dose; 0% is about no effect
RE007 growth inh = less growth of the S. pombe RE007 Vpr strain; S. pombe RE007 Vpr strain, BacTiter-Glo ATP luminescence, 24 h; Potency, µM (doses to about 92.2 µM), for inactives: at the highest dose activity change, negative = less growth, most hits filed as inhibitors; 360,000 compounds, 0.21% hits; active = well fitted falling curve with a large enough effect; inconclusive = small, poorly fitted or top-dose-only effect; inactive = no such curve, though single readings can be large or run the other way; note: potency is the fitted concentration of half-maximal effect; % is set by controls: 0 for no effect and ±100 for the full control effect; nearly all actives have a fitted effect of over 50% in size
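Fission yeast strain RE007, carrying one chromosomally integrated HIV-1 vpr copy, was seeded at OD 0.01 in PMG+AL medium with 23 nL pinned compound. After 24 h at 30 °C and 99% humidity, viability was read by BacTiter-Glo luminescence.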
Shiga toxin inh = inhibitors of Shiga toxin in Vero cells | Vero cells, Shiga toxin protein synthesis inhibition reporter | inhibition, % at 38.7 µM | 290,000 compounds, 9.2% hits; in the data active = inhibition mostly above about 28%, no sharp cut-off; inactive = mostly below about 43%; note: 0% is about no effect
LmPK inh = blocks Leishmania mexicana pyruvate kinase activity; Q27686; 290,000 compounds, 0.37% hits; purified LmPK, Kinase-Glo ATP luminescence, 1 h; AID 1721; Potency, µM (series often up to 57.5 µM), for the others: top-dose activity change, negative = inhibition, hits mostly inhibitors; note: potency is the fitted concentration of half-maximal effect; % is set by controls: 0 for no effect and ±100 for the full control effect
Target sequence (Q27686 whole entry, looked up): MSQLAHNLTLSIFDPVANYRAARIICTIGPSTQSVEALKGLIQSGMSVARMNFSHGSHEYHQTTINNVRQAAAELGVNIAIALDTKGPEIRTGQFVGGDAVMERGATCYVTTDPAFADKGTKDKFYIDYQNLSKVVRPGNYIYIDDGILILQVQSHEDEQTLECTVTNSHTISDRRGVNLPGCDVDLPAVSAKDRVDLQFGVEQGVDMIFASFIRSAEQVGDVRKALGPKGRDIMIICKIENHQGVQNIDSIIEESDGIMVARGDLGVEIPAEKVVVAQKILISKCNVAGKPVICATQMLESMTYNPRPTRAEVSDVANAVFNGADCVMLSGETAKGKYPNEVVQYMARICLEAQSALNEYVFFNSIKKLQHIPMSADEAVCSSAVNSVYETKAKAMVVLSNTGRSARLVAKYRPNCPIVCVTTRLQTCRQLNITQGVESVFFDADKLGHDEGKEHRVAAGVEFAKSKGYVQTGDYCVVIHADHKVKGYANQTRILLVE
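ATP generated from ADP (0.1 mM) and PEP (0.5 mM) by 0.1 nM LmPK over 1 h at room temperature (pH 7.2 imidazole buffer) was detected by coupled luciferase luminescence. Values were normalized to uninhibited and no-enzyme wells.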
Tb PYK inh = inhibitors of Trypanosoma brucei pyruvate kinase | Q57TT1 | TbPYK enzyme, Kinase-Glo Plus ATP luminescence, 45 min | Potency, µM (titrated, usually from 76.8 µM), without a hit: top-dose activity, negative = inhibition, usual class: inhibitors | 410,000 compounds, 0.12% hits | AID 624173; note: potency is the fitted concentration of half-maximal effect; % is set by controls: 0 for no effect and ±100 for the full control effect; nearly all actives have a fitted effect of over 50% in size
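Quantitative HTS: titrated library compounds versus trypanosomal pyruvate kinase in TEA buffer (pH 7.2) containing KCl, MgCl2, BSA and Tween-20. Reactions were initiated with ADP, 130 uM final. Kinase-Glo Plus luminescence was read after 45 min at RT.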
FBPA Giardia inh = inhibitors of Giardia lamblia fructose-1,6-bisphosphate aldolase | 290,000 compounds, 0.71% hits | Potency, µM (series often up to 59.6 µM), for the others: at the highest dose activity, negative = inhibition, usual class: inhibitors | purified Giardia FBPA | A8B2U2; note: potency is the fitted concentration of half-maximal effect; % is set by controls: 0 for no effect and ±100 for the full control effect; nearly all actives have a fitted effect of over 55% in size
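40 nM FBPA preincubated 10 min at RT with compound (up to 57.5 uM final), then substrate plus GAPDH/TPI/NAD/arsenate coupling and diaphorase/resazurin added. Fluorescence read after 20 min at RT, 525/598 nm.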
The depositor's hits bear a star; ? = inconclusive; · = no result given; ! = repeats disagree; [ ] = remark or other dose. The full list was thinned out, with hits kept by preference. Unless noted, calls come from the whole dose curve; as a rule, active = well fitted curve in the direction sought with a large enough effect; inconclusive = small, poorly fitted or top-dose-only effect, or another doubt; inactive = no such curve, though single readings can be large; an effect the other way counts as inactive or inconclusive.

SMILES	Cycloheximide cs	RE007 growth inh	Shiga toxin inh	LmPK inh	Tb PYK inh	FBPA Giardia inh
Cc1ccc(F)cc1NC(=O)CCOc1ccccc1	2	8%	4	1%	-1%	0%
c1ccc(N2CC3CCc4ccccc4C3=N2)cc1 (stereo not drawn)	39*	-4%	64*	-7%	0%	-11%
Cn1cccc1/C=C1\CCC/C(=C\c2cccn2C)C1=O	52*	-19%	109*	0%	4%	-21%
O=C(Nc1csnn1)OCc1ccccc1	·	-4%	·	·	-3%	·
NCCCC(N)CC(=O)NCC1NC(=O)C(CO)NC(=O)C(N)CNC(=O)C(C2CCN=C(N)N2)NC(=O)/C(=C/NC(N)=O)NC1=O (stereo not drawn)	·	·	·	·	2%	·
COc1ccccc1CNC(=O)c1cc2cccc3c2n1CCS3	·	·	·	·	2%[15.4 µM]	·
CS(=O)(=O)N1CCC(Oc2ccccc2C(=O)N2CCC[C@H]2CO)CC1	17*	8%	40	-3%	0%	·
Cc1ccc(/C=N/n2c(-c3cccnc3)n[nH]c2=S)o1	7	8%	24	13%	?	-26%
CC1Cc2cc(S(=O)(=O)CCC(=O)Nc3ccc(Cl)cc3F)ccc2N1C(=O)C1CC1 (stereo not drawn)	·	·	·	·	-8%	·
CN(CCC#N)C(=O)CSc1ncnc2sc(-c3ccccc3)cc12	31*	-2%	62*	6%	-3%	0%
O=C(NNC(=O)c1ccccc1Cl)c1cccs1	31	8%	35*	2%	13%	-1%
CCOC(=O)C1CCN(C(c2ccc(C)cc2)c2sc3nc(-c4ccco4)nn3c2O)CC1 (stereo not drawn)	·	·	·	·	2%	·
O=C(N[C@@H]1N=C(c2ccccc2F)c2cccc3c2N(CC3)C1=O)c1cc2ccccc2[nH]1	·	·	·	·	2%	·
O=C(c1ccco1)N(Cc1cccnc1)c1nc2ccc(F)cc2s1	·	·	·	·	6%	·
Cc1nnc(SCc2ccc(C(=O)Nc3cc(Cl)ccc3C)cc2)s1	13	2%	36	4%	-5%	-3%
Cc1ccc(C(=O)NC2=NC(c3ccc(C)cc3)CC(=O)N2)cc1 (stereo not drawn)	·	·	·	·	6%	·
O=C(c1cc(C(F)(F)F)cc(C(F)(F)F)c1)N1CCC2(CCCN(c3ncccn3)C2)CC1	·	·	·	·	2%	0%
O=S(=O)(c1ccccc1)N1CCN(c2nnnn2-c2ccccc2)CC1	-4	46%	-22	-11%	0%	4%
Cc1ccc(N2C(=O)CC(Sc3ncccc3C(=O)O)C2=O)cc1 (stereo not drawn)	-5	1%	-1	-4%	17%	2%
COc1cccc(OCc2cc(C(=O)NCCc3cccc(C)n3)no2)c1	11	-6%	9	6%	-4%	-1%
CC(C)C[C@H](NC(=O)[C@H](CCc1ccccc1)NC(=O)CN1CCOCC1)C(=O)N[C@@H](Cc1ccccc1)C(=O)N[C@@H](CC(C)C)C(=O)[C@@]1(C)CO1	·	·	·	·	-12%	·
Cn1c(=O)c2c(nc(NCCc3ccccc3)n2Cc2cccc(Br)c2)n(C)c1=O	·	·	·	·	0%	·
COCCn1c(=O)c(-c2ccc(F)cc2)nc2cnc(OC)nc21	·	·	·	·	·	1%
COCCN1Cc2cccc(C(=O)Nc3ccc4c(c3)OCCO4)c2C1=O	31*	9%	65*	2%	1%	-10%
c1ccc(OCc2nc3ccccc3s2)cc1	61*	-14%	68*	?	-7%	2%
SMILES	Cycloheximide cs	RE007 growth inh	Shiga toxin inh	LmPK inh	Tb PYK inh	FBPA Giardia inh
CC(C)CCOC(=O)/C(=C/c1ccco1)NC(=O)/C=C/c1ccccc1	20*	-9%[3.69 µM]	51	5%	·	-4%
CCOc1ccc(C(=O)NC(=S)Nc2ncccc2C)cc1[N+](=O)[O-]	25*	33%	33*	2%	-2%	?
O=C(Cc1ccccc1)Nc1nc(-c2cccc([N+](=O)[O-])c2)cs1	-4	-5%	-9	-4%	1%	7%
CCOc1ccc2c(c1)c(N=Nc1cccc(C(=O)O)c1)c(O)n2C	58*	·	62*	-1%	-12%	19%
Cc1nn(-c2ccc(C(=O)O)cc2)c(N)c1-c1ccccc1	28*	-1%	23*	0%	1%	1%
CCOc1ccc(NC(=O)/C=C/c2ccccc2)c([N+](=O)[O-])c1	25*	-1%	29	-1%	-3%	1%
CCc1ccc(S(=O)(=O)c2nnn3c2nc(NCCC(C)C)c2cc(Cl)ccc23)cc1	·	·	·	·	-4%	·
N/C(=N\OC(=O)c1ccc(Cl)c(Cl)c1)c1cccc(CSc2ccccn2)c1	29*	-6%	62*	4%	4%	0%
O=C(N/N=C/c1cccc(OC(=O)N2CCOCC2)c1)c1cccs1	27*	4%	0	-27%	2%	3%
Cc1ccc(/C=N/Nc2nc(Cl)c(Cl)cc2Cl)s1	28*	-6%	96*	0%	-2%	-2%
COc1ccc(OC)c(-c2csc(NC(=O)c3ccc4c(c3)OCO4)n2)c1	18*	-12%	63*	5%	-9%	-12%
N#Cc1c(C#N)c(-c2ccccc2)n(-c2ccc(C(=O)O)cc2)c1N	-3	6%	2	4%	-7%	19%
Cc1cc(/C=C2/NC(=O)NC2=O)c(C)n1-c1ccccn1	19*	23%	19	3%	-12%	-8%
CC1(C)OCC(CSC2=C(SCC3COC(C)(C)O3)C(=O)c3ncccc3C2=O)O1 (stereo not drawn)	·	·	·	·	·	1.8µM*
O=C(Nc1cnc2ccccc2c1)C1COc2ccccc2O1 (stereo not drawn)	31*	?	80*	-7%	-7%	-4%
CCCN(CCC)c1ncnc2c1cnn2-c1ccc(OC)cc1	30*	-4%	66*	-8%	10%	1%
CCOc1cccc(/C=N/NC(=O)c2cccnc2)c1O	21*	38%	33	-4%	-13%	-18%
O=C(NCc1ccco1)c1cc(-c2cccc(Cl)c2)on1	33*	1%	38*	4%	-2%	12%
Cc1cc(N2Cc3ccccc3C2)ccc1C=O	19*	-28%	70*	-17%	3%	7%
CN(C(=O)COC(=O)c1cccc(F)c1)c1ccccc1	13*	-21%	14	1%	7%	3%
